Measured values: paper PMC11062922 (Nature Chemical Biology, 2023)
Read-outs that look alike come from different tables or passages of the source.

Assays:
Parameters in all cases: species or system human, MV4-11 + K-562 + COLO205 + SK-N-BE2 + OVCAR-8
SLK = settings: read-out: apparent Kd; compound concentrations:100 nM and 1000 nM (sheet 'Samples'); n = 1
STK10 = settings: read-out: apparent Kd, n = 1
TESK2 = settings: read-out: apparent Kd; compound concentrations:100 nM and 1000 nM (sheet 'Samples'); n = 1
ADCK3 = settings: read-out: apparent Kd, n = 1
ADRBK1 = settings: read-out: apparent Kd; compound concentrations: 100 nM and 1000 nM (sheet 'Samples'), CATDS: 4.7657416287883198E-2; n = 1
AKT1 = settings: read-out: apparent Kd; compound concentrations: 100 nM and 1000 nM (sheet 'Samples'), CATDS: 4.0938746042506198E-2; n = 1
CSNK1A1 = settings: read-out: apparent Kd; compound concentrations: 100 nM and 1000 nM (sheet 'Samples'), CATDS: 4.27416149593133E-2; n = 1
DYRK1A = settings: read-out: apparent Kd; compound concentrations: 100 nM and 1000 nM (sheet 'Samples'), CATDS: 4.0227920038392803E-2; n = 1
ILK = settings: read-out: apparent Kd; compound concentrations: 100 nM and 1000 nM (sheet 'Samples'), CATDS: 5.1421329598879802E-2; n = 1
MAP2K2 = settings: read-out: apparent Kd; compound concentrations: 100 nM and 1000 nM (sheet 'Samples'), CATDS: 0.12895351362438101; n = 1
MAP3K1 = settings: read-out: apparent Kd; compound concentrations: 100 nM and 1000 nM (sheet 'Samples'), CATDS: 4.18687434788882E-2; n = 1
MDN1 = settings: read-out: apparent Kd; compound concentrations: 100 nM and 1000 nM (sheet 'Samples'), CATDS: 4.35192896952597E-2; n = 1
NNT = settings: read-out: apparent Kd; compound concentrations: 100 nM and 1000 nM (sheet 'Samples'), CATDS: 0.130086313463294; n = 1
NQO1 = settings: read-out: apparent Kd; compound concentrations: 100 nM and 1000 nM (sheet 'Samples'), CATDS: 0.14484490381839699; n = 1
PIK3C3 = settings: read-out: apparent Kd; compound concentrations: 100 nM and 1000 nM (sheet 'Samples'), CATDS: 4.45420285121335E-2; n = 1
PLK1 = settings: read-out: apparent Kd; compound concentrations: 100 nM and 1000 nM (sheet 'Samples'), CATDS: 0.280824965441342; n = 1
PSMC3 = settings: read-out: apparent Kd; compound concentrations: 100 nM and 1000 nM (sheet 'Samples'), CATDS: 4.0647702260791799E-2; n = 1
RIOK2 = settings: read-out: apparent Kd; compound concentrations: 100 nM and 1000 nM (sheet 'Samples'), CATDS: 4.4447834501145103E-2; n = 1
SMG1 = settings: read-out: apparent Kd; compound concentrations: 100 nM and 1000 nM (sheet 'Samples'), CATDS: 4.1869296169603699E-2; n = 1
VDAC3 = settings: read-out: apparent Kd; compound concentrations: 100 nM and 1000 nM (sheet 'Samples'), CATDS: 0.150958833754439; n = 1
DHCR24 = settings: read-out: apparent Kd; compound concentrations:100 nM and 1000 nM (sheet 'Samples'); n = 1
DJA1 = tested on: T1, DJA1; settings: read-out: apparent Kd; compound concentrations:100 nM and 1000 nM (sheet 'Samples'); n = 1
T1 construct: gene DNAJA1

ERBB3 = settings: read-out: apparent Kd; compound concentrations:100 nM and 1000 nM (sheet 'Samples'); n = 1
PI4KA = settings: read-out: apparent Kd; compound concentrations:100 nM and 1000 nM (sheet 'Samples'); n = 1
PI4KB = settings: read-out: apparent Kd; compound concentrations:100 nM and 1000 nM (sheet 'Samples'); n = 1
PIK3C2A = settings: read-out: apparent Kd; compound concentrations:100 nM and 1000 nM (sheet 'Samples'); n = 1
PIK3C2B = settings: read-out: apparent Kd; compound concentrations:100 nM and 1000 nM (sheet 'Samples'); n = 1
PIK3CA = settings: read-out: apparent Kd; compound concentrations:100 nM and 1000 nM (sheet 'Samples'); n = 1
PIK3CB = settings: read-out: apparent Kd; compound concentrations:100 nM and 1000 nM (sheet 'Samples'); n = 1
PIK3CD = settings: read-out: apparent Kd; compound concentrations:100 nM and 1000 nM (sheet 'Samples'); n = 1
PRKDC = settings: read-out: apparent Kd; compound concentrations:100 nM and 1000 nM (sheet 'Samples'); n = 1
[1] = compound concentrations:100 nM and 1000 nM (sheet 'Samples')

SMILES: COc1ccc2cc(-c3c(-c4ccncc4)nc(-c4ccc(S(C)=O)cc4C)n3C)ccc2c1 (stereo not drawn) [SB-630812]
- potency estimated from few doses (SLK): 2250 nM
- potency estimated from few doses (STK10; [1]): 1990 nM

SMILES: Cl.c1ccc(-c2n[nH]cc2-c2ccnc(-c3ccc(CN4CCOCC4)cc3)c2)nc1 [GW776245A]
- potency estimated from few doses (TESK2): 1580 nM

SMILES: C[C@@H](Oc1cc(-n2cnc3ccc(OC[C@@H](O)CO)cc32)sc1C(N)=O)c1ccccc1Cl [GSK978744A]
- potency estimated from few doses (ADCK3; compound concentrations: 100 nM and 1000 nM (sheet 'Samples'), CATDS: 5.9783524932330002E-2): 691 nM
- potency estimated from few doses (ADRBK1): 1300 nM
- potency estimated from few doses (AKT1): 2160 nM
- potency estimated from few doses (CSNK1A1): 1860 nM
- potency estimated from few doses (DYRK1A): 2310 nM
- potency estimated from few doses (ILK): 1040 nM
- potency estimated from few doses (MAP2K2): 124 nM
- potency estimated from few doses (MAP3K1): 2000 nM
- potency estimated from few doses (MDN1): 1740 nM
- potency estimated from few doses (NNT): 122 nM
- potency estimated from few doses (NQO1): 99.8 nM
- potency estimated from few doses (PIK3C3): 1620 nM
- potency estimated from few doses (PLK1): 35.3 nM
- potency estimated from few doses (PSMC3): 2220 nM
- potency estimated from few doses (RIOK2): 1630 nM
- potency estimated from few doses (SMG1): 1990 nM
- potency estimated from few doses (STK10; compound concentrations: 100 nM and 1000 nM (sheet 'Samples'), CATDS: 4.6875467745806497E-2): 1370 nM
- potency estimated from few doses (VDAC3): 92.8 nM

SMILES: COc1ccc(-c2cc3c(C)nc(N)nc3n([C@H]3CC[C@H](OCCO)CC3)c2=O)cn1 [PFE-PKIS_29]
- potency estimated from few doses (ADCK3; [1]): 1460 nM
- potency estimated from few doses (DHCR24): 1750 nM
- potency estimated from few doses (DJA1): 1960 nM
- potency estimated from few doses (ERBB3): 453 nM
- potency estimated from few doses (PI4KA): 61.5 nM
- potency estimated from few doses (PI4KB): 702 nM
- potency estimated from few doses (PIK3C2A): 999 nM
- potency estimated from few doses (PIK3C2B): 34.9 nM
- potency estimated from few doses (PIK3CA): 1.27 nM
- potency estimated from few doses (PIK3CB): 10.3 nM
- potency estimated from few doses (PIK3CD): 0.67 nM
- potency estimated from few doses (PRKDC): 817 nM
